Bioassay records from PubChem.
Only some compounds are listed: those with a hit (about 2% of all), similar ones and a draw of the others.
NadD block = NadD (S. aureus) enzyme inhibition; purified NadD enzyme, colorimetric absorbance read-out; inhibition, % at 20 µM; 0.78% of 360,000 active; AID 602399; in the data active = inhibition above about 26%
DAGLB inhibitor = blocks human DAGLB lipase activity | HEK293T DAGLB membrane lysate, EnzChek fluorogenic substrate | inhibition, % at 5.17 µM | 0.059% of 340,000 active | AID 504411; in the data active = inhibition above about 34%
Target sequence (Q8NCG7 whole entry, looked up): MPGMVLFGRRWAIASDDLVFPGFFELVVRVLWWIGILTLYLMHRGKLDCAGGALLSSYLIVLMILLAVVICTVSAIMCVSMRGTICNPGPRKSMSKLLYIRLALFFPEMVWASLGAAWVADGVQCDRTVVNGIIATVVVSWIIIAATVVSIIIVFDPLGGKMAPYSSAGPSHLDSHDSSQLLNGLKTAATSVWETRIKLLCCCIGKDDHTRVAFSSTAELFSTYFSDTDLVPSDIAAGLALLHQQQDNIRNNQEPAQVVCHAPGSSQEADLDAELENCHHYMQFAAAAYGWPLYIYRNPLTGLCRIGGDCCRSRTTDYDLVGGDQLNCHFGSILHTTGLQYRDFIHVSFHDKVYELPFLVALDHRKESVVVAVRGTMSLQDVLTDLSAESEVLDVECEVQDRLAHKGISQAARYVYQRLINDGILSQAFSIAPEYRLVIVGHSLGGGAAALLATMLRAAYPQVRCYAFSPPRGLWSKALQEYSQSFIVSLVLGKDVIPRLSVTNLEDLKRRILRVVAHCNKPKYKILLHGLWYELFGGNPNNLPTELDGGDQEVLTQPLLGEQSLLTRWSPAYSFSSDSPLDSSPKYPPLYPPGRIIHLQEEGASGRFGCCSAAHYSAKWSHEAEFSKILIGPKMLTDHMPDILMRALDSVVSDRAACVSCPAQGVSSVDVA
ARNT TACC3 PPI = ARNT/TACC3 interaction disruption. 0.66% of 390,000 active. inhibition, % at 9.99 µM. AlphaScreen His-ARNT PAS-B/GST-TACC3 binding, luminescence; TACC3 fragment carries E629A point mutation. Q9Y6A5. AID 623870;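 active = mean inhibition of replicates at least 50% and at least half of replicates each reaching 50%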
sPLA2-III inh = Blocks human group III sPLA2 activity | inhibition, % at 12.2 µM | Q9NZ20 | QFRET BODIPY PC-A2 liposome hydrolysis, fluorescence | AID 743126 | 0.56% of 370,000 active;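 active = inhibition above mean plus 3 SD of compounds lying within the high and low control bounds, cut at about 19% in these data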
Neddylation inh = blocks human cullin neddylation. TR-FRET cullin neddylation, biochemical. inhibition, % at 25 µM. 0.58% of 360,000 active. P61081+Q13564. AID 651699; in the data active = inhibition above about 36%
DAGLB confirm = DAGLB (human) inhibition, confirmation screen; shares compounds with DAGLB inhibitor; HEK293T DAGLB membrane lysate, EnzChek fluorogenic substrate; inhibition, % at 5.17 µM; 73% of 190 active;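 active = mean inhibition over triplicate wells above a set limit taken from the primary lipase screen, cut at about 34% in these data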
Each line names hits and unclear results; the compound was inactive in the other large screens (follow-up assays come after a bar, where shown).

COc1ccc(CN(C)C[C@H]2OCCCC[C@H](C)Oc3ccc(NC(=O)Nc4cccc5ccccc45)cc3C(=O)N([C@H](C)CO)C[C@H]2C)cc1	none (no result: NadD block, DAGLB inhibitor, sPLA2-III inh, Neddylation inh)
Nc1nc(-c2ccccc2)c(N=Nc2ccccc2Cl)s1	DAGLB inhibitor 65 | DAGLB confirm 91
c1ccc(-[n+]2nc(Nc3cccc4ccccc34)sc2-c2c3ccccc3cc3ccccc23)cc1	NadD block 41.9, DAGLB inhibitor 43.3 (no result: sPLA2-III inh) | DAGLB confirm 41.4
Cc1ccc(NS(=O)(=O)c2cc([N+](=O)[O-])ccc2NNC(=S)Nc2cccc(Cl)c2)c(C)c1	NadD block 46, DAGLB inhibitor 44 (no result: sPLA2-III inh) | DAGLB confirm 74
COc1ccc(CN(C)C[C@H]2OCCCC[C@H](C)Oc3ccc(NC(=O)c4ccccc4)cc3C(=O)N([C@@H](C)CO)C[C@H]2C)cc1	none (no result: NadD block, DAGLB inhibitor, sPLA2-III inh, Neddylation inh)
COc1cc(/C=C2\SC(=S)N(Nc3ccccc3)C2=O)ccc1O	none
COc1ccc(-c2cc(C(=O)Nc3c(C)n(C)n(-c4ccccc4)c3=O)c3ccccc3n2)cc1	none
O=C(C[C@H]1C[C@@H]2c3cc(NC(=O)NC4CCCCC4)ccc3O[C@@H]2[C@@H](CO)O1)NCCc1ccccc1	none (no result: NadD block, DAGLB inhibitor, sPLA2-III inh, Neddylation inh)
CCCNC(=O)c1c(N)n(-c2ccc3c(c2)OCO3)c2nc3ccccc3nc12	none
O=C(COC(=O)c1ccc([N+](=O)[O-])o1)Nc1cccc(S(=O)(=O)N2CCOCC2)c1	none
COc1cc(/C=C2/C(=O)NN(c3ccc(Cl)c(Cl)c3)C2=O)cc([N+](=O)[O-])c1O	DAGLB inhibitor 38.0 | DAGLB confirm 49.9
O=[N+]([O-])c1ccc(N2CCN(c3ccccc3)CC2)cc1	DAGLB inhibitor 34.2 | DAGLB confirm 82.3
O=Nc1c(-c2c(O)[nH]c3cc(Br)ccc23)[nH]c2ccccc12	DAGLB inhibitor 47.2 | DAGLB confirm 59.2
O=C1C(=C(c2ccccc2)c2ccccc2)Nc2ccccc21	DAGLB inhibitor 40 | DAGLB confirm 38
Cc1ccc(S(=O)(=O)/N=C2\C=C(Nc3cccc(C(=O)O)c3)C(=O)c3ccccc32)c(C)c1	DAGLB inhibitor 46 | DAGLB confirm 46
C[C@H]1CN([C@@H](C)CO)C(=O)c2cc(Br)cnc2O[C@H]1CN(C)Cc1ccncc1	none (no result: NadD block, DAGLB inhibitor, sPLA2-III inh, Neddylation inh)
CCOC(=O)NC(=O)C(=CNc1ccccc1C)C(=O)NC(=O)OCC	none (no result: ARNT TACC3 PPI)
NC(=O)CC(NC(=O)c1ccc(Br)cc1)c1ccc(NCCc2ccc(F)cc2)c([N+](=O)[O-])c1 (configuration not stated)	DAGLB inhibitor 38.6 | DAGLB confirm 75.7
O=C(NNc1c2ccccc2nc2ccccc12)c1ccc(O)cc1O	NadD block 30.8, DAGLB inhibitor 39.2 | DAGLB confirm 52.9
CC1=NN(c2ccccc2)C(=O)/C1=C\C=C1/N(C)c2ccccc2C1(C)C	DAGLB inhibitor 40.1 (no result: ARNT TACC3 PPI) | DAGLB confirm 61.3
Cc1cc(N)n(-c2ncnc3scc(-c4ccc(Cl)cc4)c23)n1	none
O=[N+]([O-])c1ccccc1N/N=C/c1c[nH]c2ccccc12	DAGLB inhibitor 58.4 | DAGLB confirm 60.5
COc1ccc(/C=N/Nc2ccc(C(F)(F)F)cc2[N+](=O)[O-])cc1O	DAGLB inhibitor 40 | DAGLB confirm 64
O=C(CN1CCN(c2ccccc2)CC1)Nc1ccccc1C(F)(F)F	none
Cc1cc(N=Nc2ccccc2C(=O)O)c(C)c(C)c1O	DAGLB inhibitor 35.3 | DAGLB confirm 48.3
COc1ccc(C(=O)NNC(=S)NC(=O)c2cccnc2)cc1	none
CC1=C(O)C(=O)C(c2c(C)cc(C)c(Br)c2C)=C(O)C1=O	DAGLB inhibitor 43.4 (no result: ARNT TACC3 PPI) | DAGLB confirm inactive
C[C@@H]1CCCCO[C@@H](CN(C)Cc2ccc(C(=O)O)cc2)[C@H](C)CN([C@@H](C)CO)C(=O)c2cc(NS(=O)(=O)c3cn(C)cn3)ccc2O1	none (no result: NadD block, DAGLB inhibitor, sPLA2-III inh, Neddylation inh)
Cc1cccc(N2C(N)=C(C#N)C(C#N)(C#N)C2c2ccccc2)c1 (configuration not stated)	none (not shown: Neddylation inh)
Cc1cc(-c2csc(NC(=O)c3ccc(=O)n(C)n3)n2)c(C)n1CC1CCCO1 (configuration not stated)	none (no result: sPLA2-III inh)
O=C(C[C@@H]1C=C[C@H](NC(=O)Nc2ccccc2)[C@@H](CO)O1)NCc1cccc(F)c1	none (no result: NadD block, DAGLB inhibitor, sPLA2-III inh, Neddylation inh)
COc1ccc(-c2cnc3c(c2)C(=O)N([C@H](C)CO)C[C@H](C)[C@@H](CN(C)C(=O)Cc2cccnc2)O3)cc1	none (no result: NadD block, DAGLB inhibitor, sPLA2-III inh, Neddylation inh)
CN1C(=O)c2cc(NC(=O)Nc3ccccc3)ccc2OC[C@@H]2O[C@H](CC(=O)NC3CCC3)CC[C@@H]21	none (no result: NadD block, DAGLB inhibitor, sPLA2-III inh, Neddylation inh)
NS(=O)(=O)c1ccc(N=Nc2c(O)ccc3ccccc23)cc1	DAGLB inhibitor 37 | DAGLB confirm 47
O=C(O)c1[nH]c2ccccc2c1C(c1cc(Cl)cc([N+](=O)[O-])c1O)c1c(C(=O)O)[nH]c2ccccc12	DAGLB inhibitor 37 | DAGLB confirm inactive
COc1ccc(-c2csc3nc(-c4ccccc4OC)oc(=O)c23)cc1	DAGLB inhibitor 43 (no result: ARNT TACC3 PPI) | DAGLB confirm 41
CC(=O)c1ccc(N2CCN(c3ccc(C(F)(F)F)cn3)CC2)cc1	DAGLB inhibitor 50 | DAGLB confirm 70
CCCNC(=O)[C@@H]1[C@@H](CO)[C@@H]2Cn3c(cccc3=O)[C@H]1N2Cc1ccccc1	none (no result: NadD block, DAGLB inhibitor, sPLA2-III inh, Neddylation inh)
CC(CCC(C)C(C)(C)C)[C@@H]1CC[C@H]2C3C[C@H](OS(O)(=S)=S)[C@H]4C[C@H](OS(O)(=S)=S)[C@@H](OS(O)(=S)=S)C[C@]4(C)[C@H]3CC[C@]12C (some centres not stated) (tested in a mixture with another compound)	NadD block 53.0, DAGLB inhibitor 34.8, ARNT TACC3 PPI 54.6 (no result: sPLA2-III inh) | DAGLB confirm 34.3
COC(=O)C1=C(C(=O)OC)SC(=C2C(=S)C(C)(C)N(C(=O)C3CC3)c3ccccc32)S1	DAGLB inhibitor 41 | DAGLB confirm 47
CCc1nnc(NS(=O)(=O)c2ccc(Nc3ccc([N+](=O)[O-])c4nonc34)cc2)s1	DAGLB inhibitor 35.9 | DAGLB confirm inactive
COCC#Cc1cnc2c(c1)C(=O)N([C@@H](C)CO)C[C@@H](C)[C@H](CN(C)S(C)(=O)=O)O2	none (no result: NadD block, DAGLB inhibitor, sPLA2-III inh, Neddylation inh)
O=C(NC(Cc1c[nH]c2ccccc12)C(=O)O)c1cccs1 (configuration not stated)	none
O=c1cc2oc3cc(O)c(O)cc3c(-c3ccccc3[N+](=O)[O-])c-2cc1O	DAGLB inhibitor 43 | DAGLB confirm inactive
CN1CCN(C(=O)C[C@@H]2CC[C@H]3[C@@H](COC[C@H](O)CN3CC3CCCCC3)O2)CC1	none (no result: NadD block, DAGLB inhibitor, sPLA2-III inh, Neddylation inh)
Cn1cc(/C=C2\SC(=O)NC2=S)c2ccccc21	DAGLB inhibitor 36.7 | DAGLB confirm 54.1
COCCNC(=O)C[C@H]1CC[C@@H]2[C@H](COc3ccc(NC(=O)C4CCCC4)cc3C(=O)N2C)O1	none (no result: NadD block, DAGLB inhibitor, sPLA2-III inh, Neddylation inh)
C=C(C)[C@@H]1CC[C@]2(C(=O)O)CC[C@]3(C)C(CCC4[C@@]5(C)CC[C@H](O)C(C)(C)C5CC[C@]43C)C12 (some centres not stated)	none
COc1cc(/C=C2\SC(=O)N(c3ccccc3Cl)C2=O)cc([N+](=O)[O-])c1O	DAGLB inhibitor 41.9 | DAGLB confirm 37.5
O=C(NNc1c2ccccc2nc2ccccc12)c1ccccc1O	DAGLB inhibitor 48.1 (no result: ARNT TACC3 PPI) | DAGLB confirm 82.1
